The values below come from PubChem BioAssay (NCATS).

Inconclusive results are not listed. Where a call stands in place of a potency, no number is given. The source made the active and inactive calls. Calls follow the shape of the dose curve; as a rule, active = well fitted inhibition curve with a large enough effect; inconclusive = small, poorly fitted or top-dose-only effect; inactive = flat fitted curve, though single readings scatter.
Potency is read from the fitted curve at half-maximal effect.

Sequence of Luciferin 4-monooxygenase (Photinus pyralis) (P08659 whole entry, looked up): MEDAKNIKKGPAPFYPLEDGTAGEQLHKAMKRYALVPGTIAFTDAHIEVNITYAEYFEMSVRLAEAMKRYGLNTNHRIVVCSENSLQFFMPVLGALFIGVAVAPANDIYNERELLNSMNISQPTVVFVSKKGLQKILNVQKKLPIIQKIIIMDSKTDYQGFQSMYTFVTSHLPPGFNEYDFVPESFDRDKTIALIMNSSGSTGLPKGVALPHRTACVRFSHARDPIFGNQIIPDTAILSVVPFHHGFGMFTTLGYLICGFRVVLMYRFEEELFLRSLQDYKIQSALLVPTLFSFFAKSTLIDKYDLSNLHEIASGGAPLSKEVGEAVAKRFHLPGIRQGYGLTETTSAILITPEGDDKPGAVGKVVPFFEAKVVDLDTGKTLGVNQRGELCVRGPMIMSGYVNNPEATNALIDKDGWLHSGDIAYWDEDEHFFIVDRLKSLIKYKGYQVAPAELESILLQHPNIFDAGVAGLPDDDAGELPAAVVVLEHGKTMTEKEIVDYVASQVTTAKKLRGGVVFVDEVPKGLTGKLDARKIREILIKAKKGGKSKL

The test deals with Luciferin 4-monooxygenase (Photinus pyralis) (UniProt P08659). Nature of the test: Biochemical firefly luciferase enzyme assay for NPC (AID 624030). Also: nearly all actives have a fitted effect of over 70% in size. Particulars: purified P. pyralis luciferase, luminescence, 5 min; series mostly up to 24.9 µM. From the text:
Charcot-Marie-Tooth-Association [CMTA] National Center for Advancing Translational Sciences [NCATS] Charcot-Marie-Tooth (CMT) disease was first characterized by Jean-Martin Charcot and Pierre Marie in France and, independently, by Howard Henry Tooth in England in 1886. CMT is one of the most common inherited neurological diseases, affecting approximately 1 in 2,500 Americans. […] The most prevalent type of CMT is known as CMT1A and caused by a duplication of the PMP22 gene which leads to over-expression of this protein. PMP22 is a glycosylated intrinsic membrane protein accounting for 2-5% of the myelin protein content, and its over-expression results in demyelination and subsequently axonal loss. A pair of cellular transcription-based assays was developed in the S16 rat Schwann cell lines (Hai, M., et al., 2002) stably transfected with orthogonal reporters - firefly luciferase (Fluc) and beta-lactamase (beta-Lac) - whose expression is driven by an intronic regulatory element of the PMP22 gene (Jones, E.A., et al., 2011) to recapitulate endogenous expression of PMP22. A comprehensive library of approved drugs, the NCGC Pharmaceutical Collection (Huang, R., et al., 2011), was screened in the cross-validating platform of the orthogonal reporter assays to identify drug modulators inhibitory towards PMP22 expression. A set of counter-screens was devised to address non-specific activity of the library. An ATP-dependent CellTiter-Glo assay (developed by Promega Corp) was utilized to control cell viability. In addition, biochemical Fluc enzyme assay was performed to assess direct inhibition of the Fluc enzymatic activity. References Hai, M., Muja, N., DeVries, G.H., Quarles, R.H. and Patel, P.I. Comparative analysis of Schwann cell lines as model systems for myelin gene transcription studies. J Neurosci Res, 2002. 69(4): pp 497-508 Huang, R., Southall, N., Wang, Y., Yasgar A., Shinn P., Jadhav, A. , Nguyen, D.-T. and Austin, C.P., The NCGC pharmaceutical collection: a comprehensive resource of clinically approved drugs enabling repurposing and chemical genomics. Sci Transl Med, 2011. 3(80): p. 80ps16.
Compounds were transferred to the plates in 23nl, and one microliter/well luciferase enzyme-buffer solution (10 nM P. pyralis luciferase and 50 mM Tris Acetate final concentrations) was dispensed yielding a final reaction volume of […]. Luciferase luminescence was measured by a ViewLux plate reader within 5 minutes of enzyme-buffer addition. The % activity was determined by normalizing to the average readings of PTC124 (a positive control) relative to DMSO (0% Activity). The concentration-effect curves were then classified based on curve quality (r2), response magnitude and degree of measured activity.
For the molecule `NC[C@@H]1O[C@H](O[C@@H]2[C@H](O[C@@H]3O[C@H](CO)[C@@H](O)[C@@H]3O)[C@@H](O)[C@@H](N)C[C@H]2N)[C@@H](N)[C@H](O)[C@@H]1O`, the Potency result was “inactive”. Take `C[C@@H]1C[C@H](OC(=O)[C@@H](O)c2ccccc2)CC(C)(C)N1C`: the Potency result is “inactive”.

In the case of `CS(=O)(=O)c1ccc([C@H](O)[C@H](CF)NC(=O)C(Cl)Cl)cc1`, the Potency result is “inactive”.

With `C[C@H](Oc1ccccc1)C(=O)N[C@@H]1C(=O)N2[C@@H]1SC(C)(C)[C@@H]2C(=O)O`, the Potency result was “inactive”. Then `C#C[C@@]1(O)CC[C@@H]2[C@@H]3CCC4=C(CCC(=O)C4)[C@H]3CC[C@]21C`, with “inactive”; and `CC=C(/C(=C/C)c1ccc(O)cc1)c1ccc(O)cc1`, with “inactive”. Next, `C[C@H](C(=O)O)c1cccc(Oc2ccccc2)c1`: “inactive”. Next, `OCC1OC([S-])[C@H](O)C(O)C1O.[Au+]` (stereo not given in full): “inactive”; `CC(C)(C)NC(=O)[C@@H]1CC[C@@H]2[C@@H]3CC[C@@H]4NC(=O)C=C[C@@]4(C)[C@H]3CC[C@]21C`: “inactive”; `COC1C=CO[C@@]2(C)Oc3c(C)c(O)c4c(O)c(c5c(nc6cc(C)ccn65)c4c3C2=O)NC(=O)/C(C)=C\C=CC(C)C(O)[C@@H](C)C(O)C(C)[C@@H](OC(C)=O)C1C` (stereo not given in full): “inactive”. For the molecule `NCC1O[C@@H](OC2C(N)C[C@H](N)[C@@H](O[C@H]3OC(CO)C(O)C(N)C3O)C2O)C(N)C(O)C1O` (stereo not given in full), the Potency entry is “inactive”.

As for `CO[C@H]1[C@H](O[C@H]2O[C@@H](C)[C@@H](O[C@@H]3C[C@](C)(O)[C@H](OC(=O)CC(C)C)[C@H](C)O3)[C@@H](N(C)C)[C@@H]2O)[C@@H](CC=O)C[C@@H](C)[C@@H](O)/C=C\C=C/C[C@@H](C)OC(=O)C[C@H]1OC(C)=O`, the Potency result is “inactive”. `CCC(=O)O[C@@]1(C(=O)SCF)[C@@H](C)C[C@H]2[C@@H]3C[C@@H](F)C4=CC(=O)C=C[C@@]4(C)[C@]3(F)[C@@H](O)C[C@]21C`: the Potency result was “inactive”. Turning to `CC1(C)OC2CO[C@]3(COS(N)(=O)=O)OC(C)(C)OC3C2O1` (stereo not given in full), the Potency entry was “inactive”. Next, `CC[C@H]1NC(=O)c2cc(S(N)(=O)=O)c(Cl)cc2N1`: “inactive”; `C[C@@H]1Cc2ccccc2N1NC(=O)c1ccc(Cl)c(S(N)=O)c1` (stereo not given in full): “inactive”; `CO[C@@H]1C[C@H](O[C@H]2[C@@H](C)[C@H](O[C@@H]3O[C@@H](C)C[C@@H](N(C)C)[C@@H]3OC(C)=O)[C@H](C)C[C@]3(CO3)C(=O)[C@H](C)[C@H](OC(C)=O)[C@H](C)[C@H](C)OC(=O)[C@@H]2C)O[C@H](C)[C@@H]1OC(C)=O`: “inactive”. Consider `C=CCOc1ccccc1OC[C@H](O)CNC(C)C`, for which the Potency entry is “inactive”. Next, `O=C1OC(CO)C(O)C(O)C1O` (stereo not given): “inactive”; `CN(C)CCCOC1C(C(O)CO)OC2OC(C)(C)O[C@@H]21` (stereo not given in full): “inactive”.

As to `CN1CC(=O)N=C1N`, the Potency result was “inactive”. Then `CN(C)CCc1c[nH]c2ccc(CC3COC(=O)N3)cc12` (stereo not given), with “inactive”; and `C#C[C@]1(O)CCC2C3CCC4=CC(=O)CCC4C3CC[C@@]21C` (stereo not given in full), with “inactive”.

Regarding `O=C1O[C@@H]([C@@H](O)CO)[C@@H](O)[C@H]1O`, the Potency result is “inactive”. Then `CC(=C(CCOP(=O)(O)O)SC(=O)c1ccccc1)N(C=O)Cc1cnc(C)nc1N`, with “inactive”; and `CCCC(=O)O[C@]1(C(=O)CO)CCC2[C@@H]3CCC4=CC(=O)CC[C@]4(C)C3C(O)C[C@]21C` (stereo not given in full), with “inactive”. Then `Cc1ncc([N+](=O)[O-])n1C[C@H](O)CCl`, with “inactive”. Next, `O=C(NC[C@@H](O)CO)c1c(I)c(C(=O)NC[C@@H](O)CO)c(I)c(N(CCO)C(=O)CO)c1I`: “inactive”. As to `C[C@@H](CNC1CCCCC1)OC(=O)c1ccccc1`, the Potency entry was “inactive”. On to `C/C1=C2N=C(/C=C3N=C(/C(C)=C4\[N-]C(C)(C5N=C1C(C)(CCC(=O)NCC(C)OP(=O)([O-])O[C@H]1C(O)C(n6cnc7cc(C)c(C)cc76)O[C@@H]1CO)C5CC(N)=O)C(C)(CC(N)=O)C4CCC(N)=O)C(C)(CC(N)=O)C\3CCC(N)=O)C(C)(C)C/2CCC(N)=O.[CH2-]C1OC(n2cnc3c(N)ncnc32)C(O)C1O.[Co]` (stereo not given in full), for which the Potency result was “inactive”. Take `CC(=O)O[C@@]1(C(C)=O)CCC2C3CC(C)C4=CC(=O)CC[C@@]4(C)C3CC[C@]21C` (stereo not given in full): the Potency entry is “inactive”. On to `O=C1O[C@H](CN2CCOCC2)CN1/N=C\c1ccc([N+](=O)[O-])o1`, for which the Potency entry is “inactive”. Next, `C=C1c2c(Cl)ccc(O)c2C(O)=C2C(=O)[C@@]3(O)C(O)=C(C(N)=O)C(=O)[C@@H](N(C)C)[C@@H]3[C@@H](O)[C@H]12`: “inactive”; `COC(=O)[C@@H]1[C@@H]2C[C@H]3c4[nH]c5cc(OC)ccc5c4CCN3C[C@@H]2C[C@H](OC(=O)/C=C\c2cc(OC)c(OC)c(OC)c2)[C@H]1OC`: “inactive”.

With `O=C(N/N=C\c1ccc([N+](=O)[O-])o1)c1ccc(O)cc1`, the Potency entry was “inactive”. As for `Nc1nc(NC2CC2)c2ncn([C@H]3C=C[C@@H](CO)C3)c2n1`, the Potency was 11.4 µM (active).

For `COC1OC(CO)C(OC2OC(C(=O)O)C(OC3OC(COS(=O)(=O)O)C(OC4OC(C(=O)O)C(OC5OC(CO)C(OC6OC(C(=O)O)C(OC7OC(COS(=O)(=O)O)C(OC8OC(C(=O)O)=C[C@H](O)C8OS(=O)(=O)O)C(O)C7NC(C)=O)[C@@H](O)C6O)C(O)C5NC(C)=O)[C@@H](O)C4O)C(O)C3NC(C)=O)[C@@H](O)C2O)C(O)C1NC(C)=O` (stereo not given in full), the Potency result is “inactive”. Then `O=C(Nc1ccccc1)OC[C@H](CN1CCCCC1)OC(=O)Nc1ccccc1`, with “inactive”. Consider `CC(=O)OCC(=O)[C@@]1(O)[C@H](C)C[C@@H]2[C@H]3CCC4=CC(=O)C=C[C@]4(C)[C@]3(F)[C@@H](O)C[C@@]21C`, for which the Potency entry is “inactive”.

`Cc1ccc2c(c1)c1c3n2CCN[C@H]3CCC1`: the Potency result is “inactive”.
